Data on eight molecules can be found in PubChem BioAssay (NCI).

Holding throughout (test): NCI-60 one-dose screen, 48 h (100 = growth as untreated, 0 = no growth, -100 = all killed)
Conditions in all cases: 10 µM unless noted

For test [1], the system named is NCI-H23 lung.
Test [2] relates to NCI-H226 lung.
Test [3] deals with NCI-H322M lung.
Test [4] deals with HOP-62 NSCLC.
In test [5] the test system is NCI-H460 lung.
Test [6] deals with HOP-92 NSCLC.
Test [7] has as its system NCI-H522 lung.
For test [8], the system named is A549/ATCC NSCLC.
The subject of test [9] is 786-0 renal.
Test [10] relates to COLO 205 colon.
Test [11] deals with DU-145 prostate.
Test [12] has as its system K-562 leukemia.
Test [13] relates to MALME-3M melanoma.
Test [14] relates to MDA-MB-231 breast.
The test system of test [15] is RXF 393 renal.
The test system of test [16] is SF-268 CNS.
Test [17] relates to SF-295 CNS.
The test system of test [18] is SF-539 CNS.
In test [19] the test system is UACC-257 melanoma.
Test [20] relates to M14 melanoma.

This is part of a sample that, as a whole, favours compounds with a hit. Of some 83,000 tested, about 20% had one in any assay.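 A percent growth of 40 corresponds to 60% growth inhibition; 0 means no net growth; -100 means all cells died. Active threshold: below 10.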 Unmarked numbers belong to inactive results. Active and inactive are the calls of the source.

Take `Nc1c(Br)cc2c(c1Br)Cc1cc([N+](=O)[O-])ccc1-2`: the growth in test [1] is 81.3%; in test [2], 69%; in test [3], 98.4%; in test [4], 90.3%; in [5] it was 83.2%; in test [6], 84.8%. The growth in test [7] is 97%; in test [8] it was 86.8%; in test [9], 109%; in test [10], 109%; in [11], 124%; in [12] it was 69.5%. Besides, the growth in [13] is 67.3%; in [14] it was 90.6%; in [15], 115%; in [16], 103%; in [17], 117%; in test [18], 99.4%. The growth is 93.5% in test [19] and 111% in [20].

For the molecule `CCCCCCCCCCOC(=O)c1nn(C(C)=O)c2cc(C)c(C)cc12`, the growth in test [1] was 96.3%; in test [2] it was 87.8%; in test [3], 107%; in test [4], 94.5%; in test [5], 101%; in [6], 68.5%. Besides, the growth is 75.1% in test [7]; 83.8% in [8]; 94.6% in test [9]; 102% in test [10]; 106% in test [11]; 95.2% in test [12]. Further, the growth in test [13] was 104%; in [14], 105%; in [15], 104%; in test [16], 102%; in test [17], 96%; in test [18], 97.6%. Moreover, the figures for the growth in [19] and in test [20] were 96.3% and 90.7%, respectively.

For `CC(C)n1c2ccc(Br)cc2c2c3c(c4c5ccccc5ccc4c21)C(=O)NC3=O`, the growth was 93.7% in test [1]; 95.5% in [2]; 70.9% in test [3]; 94.6% in [4]; 89.9% in [5]; 117% in test [6]. The growth in [7] is 71.9%; in test [8], 98.3%; in test [9], 101%; in [10] it was 101%; in test [11], 84.2%; in test [12], 76.4%. Also, the growth is 105% in test [13]; 110% in test [14]; 98.5% in test [15]; 88.7% in test [16]; 101% in test [17]; 91.5% in test [18]. Besides, the growth was 113% in test [19] and 92.7% in test [20].

For `O=c1oc2c(cc1-c1ccccc1)c[n+]([O-])c1ccccc21`, the growth in test [1] is 101%; in test [2], 93.5%; in test [3], 104%; in [4], 99.2%; in [5], 98%; in test [6] it was 86.4%. The growth was 98.9% in test [7]; 98% in test [8]; 90.3% in [9]; 102% in test [10]; 103% in [11]; 92.6% in test [12]. Also, the growth in test [13] is 97.7%; in test [14], 91.8%; in [15] it was 94.6%; in test [16] it was 107%; in test [17], 101%; in test [18], 101%. The growth is 100% in test [19] and 103% in test [20].

Regarding `CCOC(=O)C(CCN(C)C)c1ccccc1` (stereo not given), the growth in test [1] was 94.4%; in test [2], 90.3%; in test [3] it was 91.9%; in [4], 88.8%; in test [5], 105%; in test [6], 78.8%. The growth is 84.5% in test [7]; 91.8% in test [8]; 98.1% in [9]; 116% in test [10]; 105% in test [11]; 107% in [12]. The growth is 96% in test [13]; 99% in [14]; 90.4% in test [15]; 90% in test [16]; 101% in test [17]; 96.2% in [18]. Besides, the growth was 94.2% in test [19] and 106% in test [20].

Take `C[C@@H]1CN(c2cnc(C(=O)Nc3cc(F)cc4cccnc34)cn2)C[C@H](C)N1`: the growth in [1] was 63%; in test [2] it was 44.8%; in test [3], 93.1%; in test [4], 83.8%; in test [5], 88.9%; in test [6], 46%. For the same molecule, the growth in [7] is 51.7%; in [8], 94.6%; in test [9], 60.6%; in [10], 13%; in test [11] it was 84.1%; in test [12], 28.5%. The growth is 65.2% in [13]; 37.7% in [14]; 39.8% in test [15]; 88.1% in test [16]; 101% in test [17]; 94.7% in test [18]. Besides, the growth in test [19] was 41.4%; in [20], 73.9%.

As for `CC(O)Cc1c[nH]c(=O)[nH]c1=O` (stereo not given), the growth in [1] was 102%; in [2], 109%; in test [3], 132%; in test [4], -56.4% (active); in test [5] it was 103%; in [6], 111%. Besides, the growth in test [7] is 110%; in test [8], 93.7%; in test [9] it was 109%; in [10], -66.5% (active); in [11] it was 97.9%; in test [12], 126%. Further, the growth in test [13] is 142%; in [14], 112%; in test [15] it was 192%; in [16], 90%; in [17] it was 112%; in test [18] it was 110%. For the same molecule, the growth in [19] is 92.7%; in test [20] it was 102%.

In the case of `CC(C)(Sc1cc(C(C)(C)C)c(O)c(C(C)(C)C)c1)Sc1cc(C(C)(C)C)c(OC(=O)CCC(=O)O)c(C(C)(C)C)c1`, the growth in test [1] was 40%; in test [2], 67.4%; in test [3] it was 56.4%; in test [4] it was 44.7%; in [5], 28.9%; in test [6] it was 35.8%. The growth in test [7] is 36.9%; in test [8] it was 28.6%; in test [9] it was 44.7%; in test [10], 55%; in test [11], 57.2%; in [12], 69.4%. The growth in test [13] is 65.8%; in test [14], 58.3%; in test [15] it was 67%; in test [16], 57.3%; in [17], 42.1%; in [18], 47.8%. Further, the values for the growth in [19] and in test [20] were 61.8% and 50.9%, respectively.
